# Measured values: the supplement of paper PMC8975748
# ± gives the standard deviation of the averaged measurements.
# Tests used:
# [1] = system: Saccharomyces cerevisiae BY4741 SeMeCo community; test: mean cell size (pixel area) (pixels); higher = larger cells; details: 10 µM; 24 h; SM minimal medium
# Outline: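 In this assay, mean cell pixel area per well was obtained from automated confocal images of paraformaldehyde-fixed yeast analysed in Harmony. The cells were a Saccharomyces cerevisiae BY4741 community with four plasmids, each complementing one auxotrophy and carrying a fluorescent marker, grown for 24 h in SM medium with drug at a final 10 µM in 384-well plates. Values are averaged across 3 replicates. Same SeMeCo high-content imaging drug screen: Selleck FDA-approved drugs at 10 µM, 24 h in SM medium, 384-well plates, 3 replicates.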
# [2] = system: Saccharomyces cerevisiae BY4741 SeMeCo community; test: z-score of prototroph abundance vs DMSO median; higher = larger share of this subpopulation than in DMSO controls; details: 10 µM; 24 h; SM minimal medium; subpopulation (auxotrophy): Prototroph
# Outline: (§1)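 Cells of a Saccharomyces cerevisiae BY4741 community, carrying four plasmids that each restored one auxotrophy and encoded a distinct fluorescent protein, were pre-grown overnight to OD600 1.0 and diluted to 0.3. A 70 µl volume was added to 384-well plates acoustically predosed with library drugs (10 µM final) and grown 24 h in minimal SM medium. After paraformaldehyde fixation, automated confocal microscopy was used, with single-auxotroph fluorescent strains for thresholds and autofluorescence correction. The abundance of each subpopulation was scored as a z-score against the vehicle-well median.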
# [3] = system: Saccharomyces cerevisiae BY4741 SeMeCo community; test: z-score of subpopulation abundance vs DMSO median, subpopulation auxotrophic for M; higher = larger share of this subpopulation than in DMSO controls; details: 10 µM; 24 h; SM minimal medium; subpopulation (auxotrophy): M
# Outline: as §1
# [4] = system: Saccharomyces cerevisiae BY4741 SeMeCo community; test: z-score of subpopulation abundance vs DMSO median, subpopulation auxotrophic for U; higher = larger share of this subpopulation than in DMSO controls; details: 10 µM; 24 h; SM minimal medium; subpopulation (auxotrophy): U
# Outline: as §1
# [5] = system: Saccharomyces cerevisiae BY4741 SeMeCo community; test: z-score of subpopulation abundance vs DMSO median, subpopulation auxotrophic for H; higher = larger share of this subpopulation than in DMSO controls; details: 10 µM; 24 h; SM minimal medium; subpopulation (auxotrophy): H
# Outline: as §1
# [6] = system: Saccharomyces cerevisiae BY4741 SeMeCo community; test: z-score of subpopulation abundance vs DMSO median, subpopulation auxotrophic for LU; higher = larger share of this subpopulation than in DMSO controls; details: 10 µM; 24 h; SM minimal medium; subpopulation (auxotrophy): LU
# Outline: as §1
# [7] = system: Saccharomyces cerevisiae BY4741 SeMeCo community; test: z-score of subpopulation abundance vs DMSO median, subpopulation auxotrophic for LM; higher = larger share of this subpopulation than in DMSO controls; details: 10 µM; 24 h; SM minimal medium; subpopulation (auxotrophy): LM
# Outline: as §1
# [8] = system: Saccharomyces cerevisiae BY4741 SeMeCo community; test: z-score of subpopulation abundance vs DMSO median, subpopulation auxotrophic for HM; higher = larger share of this subpopulation than in DMSO controls; details: 10 µM; 24 h; SM minimal medium; subpopulation (auxotrophy): HM
# Outline: as §1
# [9] = system: Saccharomyces cerevisiae BY4741 SeMeCo community; test: z-score of subpopulation abundance vs DMSO median, subpopulation auxotrophic for HU; higher = larger share of this subpopulation than in DMSO controls; details: 10 µM; 24 h; SM minimal medium; subpopulation (auxotrophy): HU
# Outline: as §1
# [10] = system: Saccharomyces cerevisiae BY4741 SeMeCo community; test: z-score of subpopulation abundance vs DMSO median, subpopulation auxotrophic for HL; higher = larger share of this subpopulation than in DMSO controls; details: 10 µM; 24 h; SM minimal medium; subpopulation (auxotrophy): HL
# Outline: as §1
# [11] = system: Saccharomyces cerevisiae BY4741 SeMeCo community; test: z-score of subpopulation abundance vs DMSO median, subpopulation auxotrophic for HLU; higher = larger share of this subpopulation than in DMSO controls; details: 10 µM; 24 h; SM minimal medium; subpopulation (auxotrophy): HLU
# Outline: as §1
# [12] = system: Saccharomyces cerevisiae BY4741 SeMeCo community; test: z-score of subpopulation abundance vs DMSO median, subpopulation auxotrophic for HUM; higher = larger share of this subpopulation than in DMSO controls; details: 10 µM; 24 h; SM minimal medium; subpopulation (auxotrophy): HUM
# Outline: as §1
# [13] = system: Saccharomyces cerevisiae BY4741 SeMeCo community; test: z-score of subpopulation abundance vs DMSO median, subpopulation auxotrophic for LUM; higher = larger share of this subpopulation than in DMSO controls; details: 10 µM; 24 h; SM minimal medium; subpopulation (auxotrophy): LUM
# Outline: as §1
# [14] = system: Saccharomyces cerevisiae BY4741 SeMeCo community; test: z-score of subpopulation abundance vs DMSO median, subpopulation auxotrophic for HLUM; higher = larger share of this subpopulation than in DMSO controls; details: 10 µM; 24 h; SM minimal medium; subpopulation (auxotrophy): HLUM
# Outline: as §1
# [15] = system: Saccharomyces cerevisiae BY4741 SeMeCo community; test: z-score of subpopulation abundance vs DMSO median, subpopulation auxotrophic for L; higher = larger share of this subpopulation than in DMSO controls; details: 10 µM; 24 h; SM minimal medium; subpopulation (auxotrophy): L
# Outline: as §1
# [16] = system: Saccharomyces cerevisiae BY4741 SeMeCo community; test: z-score of subpopulation abundance vs DMSO median, subpopulation auxotrophic for UM; higher = larger share of this subpopulation than in DMSO controls; details: 10 µM; 24 h; SM minimal medium; subpopulation (auxotrophy): UM
# Outline: as §1
# [17] = system: Saccharomyces cerevisiae BY4741 SeMeCo community; test: z-score of subpopulation abundance vs DMSO median, subpopulation auxotrophic for HLM; higher = larger share of this subpopulation than in DMSO controls; details: 10 µM; 24 h; SM minimal medium; subpopulation (auxotrophy): HLM
# Outline: as §1
Compound,mean cell size [1],z-score of prototroph abundance [2],z-score of subpopulation abundance [3],z-score of subpopulation abundance [4],z-score of subpopulation abundance [5],z-score of subpopulation abundance [6],z-score of subpopulation abundance [7],z-score of subpopulation abundance [8],z-score of subpopulation abundance [9],z-score of subpopulation abundance [10],z-score of subpopulation abundance [11],z-score of subpopulation abundance [12],z-score of subpopulation abundance [13],z-score of subpopulation abundance [14],z-score of subpopulation abundance [15],z-score of subpopulation abundance [16],z-score of subpopulation abundance [17]
CCOC(=O)C1=C(COCCN)NC(C)=C(C(=O)OC)C1c1ccccc1Cl (stereo not drawn) [Amlodipine],13 ± 0.37,2.13,3.04,-7,3.95,-7.07,8.35,4.86,-7.36,5.86,-3.87,-6.23,-4.72,-1.8,,,
Nc1ccc(S(N)(=O)=O)cc1 [Sulfanilamide],12.4 ± 0.23,0.43,-0.87,0.22,,,-1.02,-0.8,-1.15,-1.05,-1.52,0.6,-0.2,-0.65,-1.4,0.11,-0.21
O=C(O)C1=C(CSc2nnnn2CS(=O)(=O)O)CS[C@@H]2[C@H](NC(=O)[C@H](O)c3ccccc3)C(=O)N12 [Cefonicid sodium],12.47 ± 0.07,0.12,-0.38,0.61,,,-0.87,-0.77,0.75,0.41,0.39,-0.26,,0.08,-0.08,0.3,0.46
CC[C@@]1(O)C(=O)OCc2c1cc1n(c2=O)Cc2cc3cc(O)ccc3nc2-1 [(S)-10-Hydroxycamptothecin],12.41 ± 0.077,0.14,0.87,-1.66,0.82,-0.98,1.48,0.81,,,0.14,,0.42,-0.28,,-0.98,0.07
CC(=O)NC[C@H]1CN(c2ccc(N3CCOCC3)c(F)c2)C(=O)O1 [Linezolid],12.51 ± 0.11,-0.12,-0.22,1.39,-0.56,,0.19,-0.27,-0.11,,0.07,0.01,-0.15,-0.36,-0.63,0.29,-0.75
CC(C)(C)CC(C)(C)c1ccc(OCCOCC[N+](C)(C)Cc2ccccc2)cc1 [Benzethonium Chloride],11.7 ± 0.27,,-2.12,0.39,0.3,-0.86,,,,-0.38,-0.61,-0.76,0.65,0.07,,-0.2,
CCc1cc(C(N)=S)ccn1 [Ethionamide],12.45 ± 0.074,0.06,0.23,-0.01,0.59,,0.32,0.03,0.19,-0.03,-0.14,-0.25,-0.07,-0.72,0.86,0.25,-0.28
